Out of some 52,000 compounds screened, about 4,300 (8.3%) were called active. The sample as a whole holds a higher share of actives than the screen did. Unmarked numbers belong to inactive results. Cut-off read from the data, not from the text of the source: active = survival mostly below about 52% (no sharp cut-off); inactive = mostly above about 56%.
These compounds were tested on DeltatarO mutant (assay: S. aureus survival, RN4220 and DeltatarO strains – OD600, teichoic acid synthesis inhibitors, primary screen (AID 463173)). Conditions: S. aureus RN4220 wild type/DeltatarO growth, OD600, 18 h, stronger effect = lower value, screened at 18.75 µg/mL (by protocol).
For COc1ccc(C(C(=O)NCc2cccs2)N(Cc2ccco2)C(=O)Cn2nnc(-c3cccs3)n2)cc1 (stereo not drawn), the survival was 93%.
COc1ccc(CC(=O)NCc2ccc3c(c2)CCN3C(=O)c2ccccc2)cc1OC was tested, and the survival was 82%.
For Cc1cccc(N2CCN(CC(=O)NCc3cccs3)CC2)c1C, the survival was 101%.
Work on COc1ccc(Cn2c(SC)nc3ccccc32)cc1 yielded a survival of 97%.
COc1ccc(NC(=O)c2sc3nc4c(cc3c2N)CCCCCC4)c(OC)c1 gave a survival of 62%.
O=C(CSc1ncn[nH]1)N1CCOCC1 showed a survival of 73%.
Cc1ccc(Nc2c(-c3ccc(N4CCOCC4)cc3)nc3ncccn23)c(C)c1 was tested, and the survival was 80%.
With COC(=O)c1c(NC(=O)CCCOc2cccc(C)c2)sc2c1C(C(=O)OC)CC2 (stereo not drawn) the survival was 0% (active).
Cc1c(C(=O)OC(C)C)sc(NC(=O)C2c3ccccc3Oc3ccccc32)c1C(=O)OC(C)C showed a survival of 80%.
For CCCSc1ncc(Cl)c(C(=O)Nc2nc3ccc(C)cc3s2)n1, the survival was 49% (active).
In the case of c1nc(N2CCCC2)c2c3c(sc2n1)CCC3, the survival is reported as 70%.
Work on COc1ccccc1CNc1ccc(-c2nc(-c3ccccc3C)no2)cc1[N+](=O)[O-] yielded a survival of 91%.
COc1ccc(CNC(=O)C2CCN(S(=O)(=O)c3cccc(-c4noc(C)n4)c3)CC2)cc1 was tested, and the survival was 92%.
Work on CC(C)(Cc1ccc(O)cc1)NC(=O)c1ccccc1 yielded a survival of 86%.
Compound CCOc1ccccc1CNC(=O)CCn1cccn1 has a survival of 67%.
COC(=O)c1cc(-c2ccc(OC)c(OC)c2)nc2ccccc12 showed a survival of 72%.
For COc1ccc(OCC(=O)OCc2cc(=O)n3cc(C)sc3n2)cc1, the survival was 6% (active).
For CN(Cc1ccccc1)S(=O)(=O)c1nnc(NC(=O)c2ccccc2Cl)s1, the survival was 29% (active).
Work on Cc1c(Cl)cccc1NC(=O)c1cccc(NC(=O)N2CCSc3ncccc32)c1 yielded a survival of 80%.
Work on Cc1ccc(CNC(=O)CCCn2c(=O)c3ccccc3n(CC(=O)Nc3ccc(C)cc3)c2=O)cc1 yielded a survival of 89%.
Cc1cccc(-c2noc(-c3ccc(N4CCOCC4)c([N+](=O)[O-])c3)n2)c1 showed a survival of 67%.
In the case of CCOC(=O)c1c(C)sc(-c2c(-c3ccc4c(c3)OCCO4)[nH]c3c2c(=O)[nH]c(=O)n3C)c1O, the survival is reported as 106%.
Work on Cc1ccc(Cn2c(CNC(=O)c3cccc(C)c3)nc3ccccc32)cc1 yielded a survival of 96%.
Work on Cc1cccc(Cn2c(SCc3ccc(C(=O)NCc4ccccc4F)cc3)nc3cccnc32)c1 yielded a survival of 98%.
For COc1ccc(CNC(=O)C(CC(C)C)NS(=O)(=O)c2ccc3c(c2)CCN3C(C)=O)cc1 (stereo not drawn), the survival was 92%.
For O=C(Nc1ccc(F)cc1)Nc1csc2c1CCCC2, the survival was 4% (active).
Work on CC(=O)Nc1ccc(S(=O)(=O)N2CCC(c3nnnn3-c3ccccc3)CC2)cc1 yielded a survival of 76%.
Compound COc1ccc(C2c3c(n(C)c4ccccc34)C(=O)N2CC(=O)Nc2cccc(Cl)c2)cc1 (stereo not drawn) has a survival of 80%.
Work on CCOCCc1nn2c(=O)cc(COC(=O)CNC(=O)c3cccc(C)c3)nc2s1 yielded a survival of 70%.
With Cc1ccc(-c2nc(-c3cccs3)c(-c3cccs3)[nH]2)cc1 the survival was 62%.
Compound COc1ccc(Cl)cc1-n1c(CCC(=O)O)ccc1-c1ccc(C)cc1 has a survival of 73%.
For Cc1ccc(NC(=O)CN2C(=O)C(C)(C)c3cc(S(=O)(=O)N4CCCCC4)ccc32)c(Br)c1, the survival was 67%.
Cc1ccc(-c2noc(-c3ccc(NCC4CCCO4)c([N+](=O)[O-])c3)n2)cc1 (stereo not drawn) was tested, and the survival was 74%.
With CCc1ccc(NC(=O)Cn2c(=O)ccc3cc(S(=O)(=O)N4CCCC4)ccc32)cc1 the survival was 144%.
With CC(C)CC(=O)Nc1ccc(Cl)c(-c2nc3ccccc3[nH]2)c1 the survival was 39% (active).
Work on CCOC(=O)c1ccccc1NC(=O)CSc1nc2ccncc2[nH]1 yielded a survival of 85%.
O=C(NCc1ccccc1Cl)c1ccc2c(c1)NC(=O)C(CS(=O)(=O)Cc1ccc(F)cc1Cl)N2 (stereo not drawn) showed a survival of 81%.
For COc1ccc(NC(=O)c2sc3nc4c(cc3c2N)CN(Cc2ccccc2)CC4)cc1, the survival was 96%.
In the case of Cc1ccc(-n2c(SCCC(C)C)nc3sc4c(c3c2=O)CC(C)(C)OC4)cc1, the survival is reported as 49%.
With CN(C)c1ccc(CNC(=O)C2CCN(S(=O)(=O)c3ccc4c(ccn4C)c3)CC2)cc1 the survival was 95%.
COc1ccc(C(=O)CSc2nc(C)cc(C)c2C(=O)Nc2ccccc2C)cc1 was tested, and the survival was 51%.
With Cc1ccc(/C=C(\C#N)c2nc(-c3ccc(-c4ccccc4)cc3)cs2)cc1 the survival was 57%.
With COc1ccc2nc(NC(=O)c3nc(SCc4ccc(F)cc4)ncc3Cl)sc2c1 the survival was 53%.
For Cc1ccc(-c2nc(CCNC(=O)C(=O)Nc3c(C)cccc3C)cs2)cc1, the survival was 8% (active).
For CCc1ccc(-c2nc(SCC(=O)NCC3CCCO3)c(-c3ccc(C)cc3)[nH]2)cc1 (stereo not drawn), the survival was 103%.
CCN1c2ccccc2-n2cccc2C12CCN(C(=O)Nc1ccccc1Br)CC2 gave a survival of 91%.
COc1ccc(CNC(=O)c2c3c(nc4ccccc24)C(=O)N(C2CCCCC2)C3)c(OC)c1 was tested, and the survival was 32% (active).
Cc1cccc2c1-c1sc(C(=O)N(C)c3cccc(C(F)(F)F)c3)cc1CO2 was tested, and the survival was 52%.
Cc1cc(Cl)ccc1OCC(=O)N1CCC(c2nc3ccccc3s2)CC1 was tested, and the survival was 21% (active).
For COc1ccc(NC(=O)CCCSc2nc(-c3ccco3)cc(C(F)(F)F)n2)cc1OC, the survival was 45%.
For O=C(Nc1ccc(Br)cc1)C1CCCN(S(=O)(=O)c2ccc(Br)s2)C1 (stereo not drawn), the survival was 82%.
Work on CCOc1ccc(NC(=O)CCNS(=O)(=O)c2ccc3c(c2)CCCC(=O)N3)cc1 yielded a survival of 66%.
COc1ccc(NC(=O)Cn2c(=O)n(Cc3nc(C)no3)c(=O)c3cc4c(cc32)OCO4)cc1 showed a survival of 99%.
Cc1nnc(N(C)C(=O)Cc2ccc3c(c2)OCO3)s1 gave a survival of 73%.
COC1CCCC(C(=O)Nn2c(C3CC3)nc3ccccc3c2=O)C1 (stereo not drawn) was tested, and the survival was 69%.
Work on CCc1ccc(NCc2cc3ccc(OC)cc3n(CC(=O)Nc3c(C)cc(C)cc3C)c2=O)cc1 yielded a survival of 76%.
Compound O=C1C2C3C=CC(C3)C2C(=O)N1CCN1C(=O)C2C3C=CC(C3)C2C1=O (stereo not drawn) has a survival of 101%.
Work on O=C(CSc1nnc(COc2ccc(Cl)cc2)o1)Nc1ccccc1 yielded a survival of 51%.
With CCCCN(CC)CCNC(=O)C1CCCN(S(=O)(=O)c2cccc3nsnc23)C1 (stereo not drawn) the survival was 117%.
For CCOC(=O)c1ccc(NC(=O)CCCc2nc(-c3ccccc3Cl)no2)cc1, the survival was 36% (active).
N#CCCCn1c(=O)oc2ccccc21 was tested, and the survival was 100%.
With Cc1ccc(C(=O)NCC(c2ccco2)S(=O)(=O)c2ccc(Cl)cc2)cc1C (stereo not drawn) the survival was 55%.
In the case of O=C1CN(C(=O)c2ccc(Cl)cc2Cl)C(c2ccc(F)cc2)c2cc(F)ccc2N1 (stereo not drawn), the survival is reported as 65%.
For CCOc1cccc2cc(-c3cn4c(n3)sc3cc(C)ccc34)c(=O)oc12, the survival was -4% (active).
Cc1c(C(=O)N(Cc2ccccc2F)C2CCS(=O)(=O)C2)oc2ccccc12 (stereo not drawn) gave a survival of 84%.
Cc1ccc(NC(=O)Cn2cc3c(n2)CCCCC3)cc1 showed a survival of 77%.
Compound COc1ccccc1CN1C(=O)C(=O)c2cccc(C)c21 has a survival of 103%.
With COC(=O)c1c(NC(=O)CCCOc2ccc(C(C)(C)C)cc2)sc2c1CCC(C)C2 (stereo not drawn) the survival was 28% (active).
With CCc1cc2c(cc3c(=O)n(CC(=O)NC4CCC(C)CC4)ncn32)s1 (stereo not drawn) the survival was 91%.
CCCCN(CCCNC(=O)c1c(C)oc2nc[nH]c(=O)c12)Cc1ccccc1 was tested, and the survival was 53% (active).
With Cc1ccc2nc(NC(=O)c3ccc(S(=O)(=O)N4CCCc5ccccc54)cc3)sc2c1 the survival was 144%.
With COC(=O)c1cc2occc2n1CC(=O)Nc1ccc(C(C)C)cc1 the survival was 93%.
COc1ccc(CC(=O)Nc2ccc(-c3nc4ccccc4s3)c(C)c2)cc1OC was tested, and the survival was 37% (active).
With CC(=O)c1ccc(NC(=O)Cn2c(=O)c3cccn3c3ccccc32)cc1 the survival was 42% (active).
In the case of CC(=O)N1CCCc2cc(S(=O)(=O)N3CCC(C(=O)Nc4cccc(Cl)c4C)CC3)ccc21, the survival is reported as 74%.
CCOC(=O)c1cccc(NC(=O)c2cc3ccccn3n2)c1 was tested, and the survival was 124%.
For O=C(COCc1cc(-c2cccs2)on1)N1CCN(c2ccc(F)cc2)CC1, the survival was 98%.
CCOc1ccc(NC(=O)CSc2nc3c(oc4ccccc43)c(=O)n2-c2ccccc2C)cc1 showed a survival of 79%.
NC(=O)CSc1nc2cc3c(cc2c(=O)n1CCCCCC(=O)NCc1ccc2c(c1)OCO2)OCO3 gave a survival of 81%.
For CCc1ccc(OCC2c3cc(OC)c(OC)cc3CCN2C(=O)COc2ccccc2)cc1 (stereo not drawn), the survival was 91%.
In the case of CCCCN1C(=O)c2[nH]nc(-c3ccccc3O)c2C1c1cc(Br)c(O)c(OC)c1 (stereo not drawn), the survival is reported as 2% (active).
With COc1ccc2c(CNC3CCCC3)c(C(=O)O)n(Cc3ccccc3C)c2c1 the survival was 95%.
With CCS(=O)(=O)c1ncc(Cl)c(C(=O)N(Cc2ccccc2)c2ccc(OC)cc2)n1 the survival was 36% (active).
CC(Sc1ncc(S(=O)(=O)c2ccc(C(C)C)cc2)c(N)n1)C(=O)Nc1ccccc1 (stereo not drawn) was tested, and the survival was 60%.
Compound FC(F)(F)c1nnc2c3ccccc3c(Cl)nn12 has a survival of 95%.
For CCCCC(=O)N(c1ccc2oc(C)c(C(C)=O)c2c1)S(=O)(=O)c1ccc(F)cc1C, the survival was 62%.
COc1ccc(C(=O)NCCn2cc(SCc3cccc(F)c3)c3ccccc32)cc1OC gave a survival of 52%.
With Cc1ccc(C)c(CSc2nc3ccncc3n2Cc2nc(-c3ccccc3Cl)oc2C)c1 the survival was 71%.

— PubChem BioAssay AID463173 (ICCB-Longwood Screening Facility, Harvard Medical School, 2010)
